Experiments:
Assay in all cases: PBM binding z-score (relative to random genomic background probes); higher = stronger binding; sequences stand for … in GC…GCGATTGACAGCGTAGAATGAAGG
[1] = tested on: RARb homodimer (NR concentration 270 nM)
Procedure, shortened: (§1)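 For binding z-scores, the reference was random background probes on custom Agilent 4×180K protein-binding microarrays. These arrays were incubated 1 h with ligand-free nuclear receptor dimers in PBS pH 7.4, 2% milk, 0.02% Triton X-100, 1 mM DTT, 0.2 mg/mL BSA and 0.4 mg/ml salmon testes DNA. Fluorescence was scanned after antibody detection of each partner (one per run) and regression-normalized.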

[2] = tested on: RARg:RXRa (NR concentration 270 nM, RXRa partner concentration 90 nM)
Procedure, shortened: as §1

[3] = tested on: RARg homodimer (NR concentration 270 nM)
Procedure, shortened: as §1

[4] = tested on: RXRa DBDmut IVT, anti-RXR (DBD mutation: RXRa K156A/R161A, NR concentration 90 nM)
Procedure, shortened: as §1

[5] = tested on: RXRa homodimer (NR concentration 180 nM)
Procedure, shortened: as §1

[6] = tested on: THRa:RXRa (NR concentration 90 nM, RXRa partner concentration 90 nM)
Procedure, shortened: as §1

[7] = tested on: THRa homodimer (NR concentration 90 nM)
Procedure, shortened: as §1

[8] = tested on: VDR homodimer (NR concentration 270 nM)
Procedure, shortened: as §1

| Sequence | PBM binding z-score [1] | PBM binding z-score [2] | PBM binding z-score [3] | PBM binding z-score [4] | PBM binding z-score [5] | PBM binding z-score [6] | PBM binding z-score [7] | PBM binding z-score [8] |
| --- | --- | --- | --- | --- | --- | --- | --- | --- |
| ATCGAAAGGTCGAAGGTTAGTATACCCACCCGAA | 2.72 | 4.38 | 3.94 | 1.41 | 5.38 | 2.19 | 0.185 | 0.865 |
| GCGACTGGGGAAAAGCAGGTTACCATAAGGTTGG | 0.416 | -0.0185 | -0.445 | -0.805 | 0.275 | 1.25 | 0.0418 | -0.6 |
| AATACAGGGTCATCGTCGGCCAGAGTACGCACAG | 3.96 | 5.6 | 5.02 | 3.4 | 6.37 | 4.1 | 1.64 | 3.57 |
| TCGTGTAGATCAGCAGGTTAAGAAAGCTGGCCAA | -0.0746 | -0.298 | -0.396 | 0.345 | -0.115 | 0.0652 | -0.429 | -0.282 |
| ACTTACGGGTCAACGAGGTTAAAGCACGCGTATA | 3.82 | 5.73 | 5.18 | 2.51 | 6.72 | 4.25 | 1.17 | 3.67 |
| CAAACTAGGTCACAGGAAGGTCAAAGTCCGCATG | 5.1 | 7.79 | 7 | 2.17 | 6.07 | 4.36 | 2.46 | 3.1 |
| ATCTCTAAGTAACAAGTTCAGTGAAAGAGAGGAC | 1.84 | 0.884 | 1.24 | 1.06 | 0.744 | 0.981 | 0.691 | 2.61 |
| ATAGAAAGGTCGAGGTGAGTATAGAGAAAGGGAA | 2.6 | 4.22 | 4.22 | 0.887 | 4.17 | 2.93 | 0.985 | 0.537 |
| TCTTGTAGATCAAAGGTAAAGAAAGCCGAAGCCT | -0.121 | 0.243 | -0.165 | 0.56 | 0.881 | 0.386 | -0.548 | -0.117 |
| TCTGCTAGGTCAGTTGCTCAGCTAACGAGCTGCC | 1.89 | 2.18 | 3.06 | 0.567 | 0.527 | 1.01 | -0.484 | -0.87 |
| CCAGACAGGTGAGAAGGTAACTGAGCCTCGATTA | 0.357 | 0.527 | 0.335 | -0.107 | 0.0427 | 0.121 | -0.33 | -0.0729 |
| CCTTACGGGGCAAGGTTATAGCACGGGTGGTACG | 0.994 | 1.01 | 1.11 | -1.2 | 1.08 | 0.828 | -0.345 | 0.2 |
| TGTCAAAGTTCGAAGGTAACGTAAGTATCCACAC | 1.02 | 2.38 | 1.83 | 1.74 | 2.23 | 1.44 | 0.0268 | 0.722 |
| AGAACGAGGGCAATGAGTGGATAGCACGGGTGGC | 0.709 | 0.805 | 1.49 | 1.05 | 0.694 | 0.576 | -0.226 | 0.818 |
| CATACTAGGTCACAGAGGTCAAAGTCCGTGCGTA | 5.73 | 7.31 | 7.56 | 3.27 | 7.91 | 4.72 | 3.18 | 6.84 |
| GCTAGTTGGTCAGTAAAAGGTCACATACCGGTCG | 5.15 | 5.2 | 4.75 | 0.819 | 4.95 | 3.52 | 1.86 | 1.74 |
| CCTACTGGGCCACGACAGGTCATTGATTCAGTGA | 2.31 | 1.95 | 1.52 | -0.438 | 1.56 | 2.74 | 0.324 | 0.706 |
| ACTAGGAGGCCAAGGGTCACTCAAGATTAGTCCG | 3.93 | 4.72 | 4.05 | 0.5 | 4.48 | 2.63 | 0.41 | 1.51 |

| Sequence | PBM binding z-score [1] | PBM binding z-score [2] | PBM binding z-score [3] | PBM binding z-score [4] | PBM binding z-score [5] | PBM binding z-score [6] | PBM binding z-score [7] | PBM binding z-score [8] |
| --- | --- | --- | --- | --- | --- | --- | --- | --- |
| TAGCCTACGTCAGATCGGGCCAGTATACGCTATA | -0.763 | -0.503 | -0.517 | -0.801 | -0.569 | 0.901 | -0.732 | -0.727 |
| TCTAGTAGATCAATAGAGGTTAAGAAAGTGCGCT | 1.38 | 0.728 | 0.2 | 0.439 | 1.56 | 2.09 | -0.79 | 0.312 |
| GTGACTGGGGCAAAGCAGGTTACCATAAGGTTGG | 1.55 | 1.43 | 1.19 | -0.205 | 0.875 | 3.35 | 0.631 | 0.275 |
| TAGCCTAGGTCCTGCGGGCCAGTATAGTGTCGGC | -0.744 | -0.626 | -0.818 | -1.46 | -0.822 | -1.56 | -0.966 | -0.992 |
| CGAACTAGGTCATGGACAGGACAGTGAATAGTAA | 2.93 | 5.08 | 4.95 | 1.42 | 3.41 | 3.13 | 0.909 | 0.49 |
| TCGAGTAGGCTAGGGGCATTCAGAATGGCGTCGA | -0.0899 | -0.329 | -0.498 | -0.0684 | 0.0581 | 0.177 | -0.929 | -0.279 |
| CAAACTAGGTCAGGAAAGGTCAAAGTCGAATGAC | 5.66 | 6.84 | 7.48 | 1.51 | 6.81 | 4.74 | 1.62 | 3.13 |
| TCATATAGGTAATACCGGTGAAAGTCGGCATCTA | -0.00712 | 0.24 | 0.212 | 1.35 | 0.935 | 0.246 | 0.113 | -0.092 |
| CCGGGTAGGTTATGGGGCATTCAGGCAACGGTGA | 1.1 | 0.906 | 0.708 | -1.46 | 0.781 | 0.806 | 0.313 | 0.138 |
| CCGAGTAGATTATGGGGCATTCAGGCAACGGTGA | 0.0129 | -0.113 | 0.0692 | 0.349 | -0.0432 | 0.271 | -0.141 | -0.481 |
| GCTGGGAGGACAAGGTCAGAGCTTTGTCCGTAGA | 3.21 | 3.33 | 3.55 | 0.766 | 2.49 | 3.31 | 1.8 | 0.796 |
| CTCGAAAGGTCGGTTGAGGTGAGAATACGGATAA | 2.21 | 3 | 3.18 | 0.839 | 2.33 | 4.84 | 1.13 | 0.742 |
| TAGCCTAGGTCATGCTGGCCAGTATAGTGTCGGC | 3.02 | 3.72 | 4.32 | 0.579 | 2.71 | 3.03 | 0.898 | -0.0948 |
| CCTACTGGGCCACGAAAGCTCATTGATTCAGTGA | -0.538 | -0.286 | 0.00415 | -0.605 | -0.6 | -0.523 | -0.958 | -0.935 |
| CAAACTAGTTCACCGGAAGGTCAAAGTCCGCATG | 4.92 | 6.9 | 4.99 | 2.8 | 4.73 | 3.73 | 1.72 | 3.2 |
| CCTACTGGGCCATAAGGTCATTGATATCAACGTT | 3.91 | 3.77 | 3.15 | 1.01 | 3.28 | 4.14 | 4.56 | 2.93 |
| CAAACTTGGTCACCGGAAGGTCAAAGTCCGCATG | 4.11 | 5.35 | 4.2 | 0.79 | 4.16 | 3.05 | 1.24 | 2.2 |
